# Screening results (PubChem)
# hcDAF-12 act: H. contortus DAF-12 nuclear receptor activators, primary screen, cell-based, luminescence, HEK293, lit1-tk-luc reporter; HEK293 hcDAF-12 lit1-tk-luc reporter; 0% DMSO, 100% Δ7-dafachronic acid; activation, % at 6.8 µM; 370,000 compounds, 1.4% hits; AID 652067, 2013;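 active = activation above the mean of all tested compounds plus 3 SD, cut at about 5.5% in these data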
# SMARCA2 activ: SMARCA2 (BRM) function activators, primary screen, cell-based, luminescence, high throughput | activation, % at 9.1 µM | 370,000 compounds, 1% hits | MG213 cells, MMTV-luciferase reporter, dexamethasone, overnight; in the data active = activation above about 7.8%
# hgDAF-12 ag: H. glycines DAF-12 receptor agonists, primary screen, cell-based, luminescence, HEK293, GAL4 fusion, UAS-luciferase; Nuclear hormone receptor DAF-12 (Heterodera glycines), GAL4 fusion; HEK293 GAL4-hgDAF12 UAS-luciferase reporter, agonist luminescence; normalized to butyrate control; activation, % at 6.8 µM; 370,000 compounds, 1.8% hits; AID 687014, 2013;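 active = activation above a cutoff set at the mean of all screened compounds plus 3 SD, cut at about 10% in these data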
# ssDAF12 agonist: S. stercoralis DAF-12 nuclear receptor activators, primary screen, cell-based, luminescence, HEK293, GRIP1 co-expression, lit1-tk-luc. 370,000 compounds, 1% hits. HEK293 ssDAF-12/GRIP1 lit1-tk-luc reporter; % of 3 µM dafachronic acid response. activation, % at 6.8 µM. Nuclear hormone receptor DAF-12 (Strongyloides stercoralis);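 active = activation above the mean over all tested compounds plus 3 SD, cut at about 0.9% in these data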
# DAX1 inh-1: DAX1 (NR0B1) inhibitors on StAR promoter, primary screen, cell-based, luminescence, SF-1 (NR5A1), full-length DAX-1; 370,000 compounds, 1.1% hits; inhibition, % at 6.8 µM; HEK293T StAR-luciferase reporter, SF-1/DAX-1 repression relief;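 active = inhibition above the mean over all tested compounds plus 3 SD, cut at about 3.6% in these data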;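 also: higher inhibition means more luminescence from relief of DAX-1 repression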
# DAX1 inh-2: DAX1 (NR0B1) inhibitors, primary screen, cell-based, HEK293, Gal4-DAX1, luciferase luminescence | Nuclear receptor subfamily 0 group B member 1 (Homo sapiens), P51843 | HEK293 Gal4-DAX1 luciferase reporter | inhibition, % at 6.75 µM | 340,000 compounds, 0.99% hits | AID 504766, 2011;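 active = inhibition above the mean over all tested compounds plus 3 SD, cut at about 4.2% in these data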;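 also: inhibition shows as a rise in luminescence from relieved DAX1 repression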
# Target sequence (P51843 207-470 limits assumed): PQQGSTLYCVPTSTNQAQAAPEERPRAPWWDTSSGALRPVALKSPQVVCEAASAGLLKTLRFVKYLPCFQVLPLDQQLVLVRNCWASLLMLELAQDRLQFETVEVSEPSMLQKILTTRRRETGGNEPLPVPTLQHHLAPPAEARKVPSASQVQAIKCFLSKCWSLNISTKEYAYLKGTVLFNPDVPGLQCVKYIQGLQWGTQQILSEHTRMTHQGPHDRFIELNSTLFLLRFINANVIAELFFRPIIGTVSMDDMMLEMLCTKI
# Hits are given with their value; 0 = inactive; - = no result shown. An excerpt weighted towards active compounds, which were near 4.8% of everything screened.
SMILES,hcDAF-12 act,SMARCA2 activ,hgDAF-12 ag,ssDAF12 agonist,DAX1 inh-1,DAX1 inh-2
COc1ccc(S(=O)(=O)n2c(C)nc3ccccc32)cc1C,0,0,11.7,0,0,0
CN(/C=C/C(=C\C=[N+](C)c1ccccc1)OCCCS(=O)(=O)[O-])c1ccccc1,5.6,0,0,0,0,0
c1ccc(Nc2nnc(-c3cccc4ccccc34)o2)cc1,6.3,0,0,1.2,0,-
O=c1cc(CN2CCN(c3ccccn3)CC2)nc2sccn12,5.7,0,0,0,0,0
O=C(CNC(=O)c1ccco1)NCCCc1ccccc1,0,0,0,0,0,0
Cc1nc2cc(-c3cccc(F)c3)nn2c(N2CCN(C(=O)c3ccco3)CC2)c1C,5.8,0,0,0,0,0
CNC(=O)C(=O)NCC(c1cccs1)S(=O)(=O)c1ccc(F)cc1 (configuration not stated),0,0,0,0,0,0
N#Cc1ccsc1NC(=O)COC(=O)c1ccc(Br)o1,0,0,0,0,0,0
CC(C)c1ccc(C2c3[nH]c4ccccc4c3C[C@H]3C(=O)N(c4ccccc4C(=O)N4CCC(C(=O)O)CC4)C(=O)N23)cc1 (some centres not stated),5.8,0,0,0,0,0
O=C(CCSCCc1ccccn1)Nc1cc(F)ccc1F,0,0,0,0,0,0
Cn1c(CNc2ccc(F)cc2)nc2ccccc21,6.5,0,13,3.1,0,0
CC1OC(CCc2cccc(Cl)c2)Cc2[nH][nH]c(=O)c21 (configuration not stated),0,0,0,2.0,0,-
O=C(NCC1CCCO1)c1cccc2ccccc12 (configuration not stated),0,0,0,0,0,0
CC(Oc1ccc(Br)cc1)C(=O)N1CCc2ccccc21 (configuration not stated),0,0,0,0,0,0
Cn1c(=NC(=O)C(C)(C)C)sc2cccc(F)c21,0,0,0,0,0,4.3
CCc1nnc(NC(=O)Cc2ccc(OC)c(OC)c2)s1,0,0,0,0,0,5.1
CC(=O)Nc1ccc(S(=O)(=O)NCc2ccc(C(=O)N3CCOCC3)cc2)cc1,0,0,0,0,0,0
Cn1c(=S)[nH]c2ccccc21,5.9,0,0,0,0,4.7
CN(c1ccccc1)S(=O)(=O)c1cc(C(=O)OCC(=O)c2c(N)n(C)c(=O)n(C)c2=O)ccc1Cl,0,0,0,0,0,0
Cc1ccc(NC(=O)N2CCCCC2)cc1[N+](=O)[O-],0,0,0,0,0,0
CC(=O)Nc1ccc(N=Cc2c(O)c(C(=O)Nc3ccccc3)cc3ccccc23)cc1,0,0,0,2.1,0,-
COc1ccc2c(n1)Sc1nc3ccccc3nc1N2,0,0,0,0,0,5.5
Cc1ccc(-c2c(NC(=O)Nc3ccccc3)nc3ncccn23)cc1,0,0,0,0,0,-
Cn1cc(C=O)c(-c2ccc3c(c2)OCCCO3)n1,0,0,0,0,0,0
C=CCn1c(=NC(=O)c2cccc(N3C(=O)CCC3=O)c2)sc2cccc(OC)c21,0,0,0,0,0,4.8
SMILES,hcDAF-12 act,SMARCA2 activ,hgDAF-12 ag,ssDAF12 agonist,DAX1 inh-1,DAX1 inh-2
c1cncc(C2OCC3(CO2)COC(c2cccnc2)OC3)c1 (configuration not stated),0,0,0,0,0,0
O=C(c1cc2ccccc2c(=O)o1)N1CCCCCC1,0,0,0,0,0,0
O=C(O)c1nn(Cc2nc3ccccc3o2)c(=O)c2ccccc12,5.9,0,0,0,0,0
c1ccc(SCCN2CCc3ccccc3C2)cc1,0,0,0,0,0,0
O=C(NCCc1c[nH]c2ccccc12)c1c(Cl)nc2sccn12,0,0,0,0,0,0
CN(C)S(=O)(=O)N1CCC(Oc2cccc(C(=O)NC3CCCCC3)c2)CC1,0,0,0,0,0,0
Cc1ccc(S(=O)(=O)N2CCN(CCNC(=O)C(=O)Nc3ccc(F)cc3)CC2)cc1,0,0,0,0,0,0
CSC1=N/C(=C\c2cccc(F)c2)C(=O)S1,0,0,0,0,0,0
COc1ccccc1OCc1nc2ccccc2[nH]1,0,0,0,0,0,7.3
O=C(c1cc(-c2ccccc2)nc2ccccc12)N1CCCc2ccccc21,0,0,0,0,0,0
O=C(Nc1ccccc1O)c1ccc2c(c1)C(=O)N(N1C(=O)c3ccccc3C1=O)C2=O,5.9,0,0,1.3,0,0
Cn1cc(CN2CCc3c([nH]c4ccccc34)C2C(C)(C)C)cn1 (configuration not stated),5.9,0,0,0,0,0
C#CCn1c(=NC(=O)c2ccco2)sc2cccc(Cl)c21,0,0,0,0,0,0
CC(=O)Nc1cc(C)ns1,0,0,0,0,0,4.3
COc1ccc(OC)c(Cc2nnc(CCC(=O)N3CCN(C4CCCC4)CC3)o2)c1,0,7.8,0,0,3.7,0
COc1ccccc1CCNC(=O)CSc1nc2c([nH]1)c(=O)n(C)c(=O)n2C,0,0,0,0,0,-
CN(C)c1ccc(Cl)cc1N,0,0,0,0,0,5.3
CN1CCC(=NOc2ccc([N+](=O)[O-])cc2)CC1,0,0,0,0,0,4.7
O=C(N/N=C/c1ccco1)c1cc(-c2ccccc2)n[nH]1,0,0,0,0,0,0
CCCCc1nc2cc(C(=O)N(C)CCc3cn[nH]c3)ccc2o1,0,0,0,0,0,0
CCCC12CN(C(=O)c3ccco3)CC(CCC)(CN(C(=O)c3ccco3)C1)C2=O,0,0,0,0,0,0
c1ccc(CNC2CC3CCC2C3)cc1 (configuration not stated),0,0,0,0.9,0,0
O=C(Cc1n[nH]c(=O)c2ccccc12)N1CCN(c2ccc(F)cc2)CC1,0,0,0,0,0,0
COc1cc(/C=N/NC(N)=S)ccc1OCc1ccc(C)cc1,0,0,11,0,0,0
